# “And” between values parts separate entries of the source, which are not always exact repeats. Equal values may be shown once. Records with an inconclusive call do not appear. Entries that show only a call come without a potency. The source made the active and inactive calls. Unless noted, calls follow the shape of the dose curve; as a rule, active = well fitted curve in the direction sought with a large enough effect; inconclusive = small, poorly fitted or top-dose-only effect, or another doubt; inactive = no such curve, though single readings can be large; an effect the other way counts as inactive or inconclusive.
# Legend:
# [1] = AP1 Signaling Pathway (AID 357; active = well fitted curve in either direction with a large enough effect, not every such curve was filed as active;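 also: ME-180 reporter cells stimulated with EGF at its EC50 level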); details: ME-180 AP-1-bla reporter, EGF-induced, beta-lactamase ratio, 5 h
# Procedure, shortened: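 Modulation of EGF-driven AP-1 transcription was assessed with a beta-lactamase reporter in ME-180 cells. Compound and EC50 EGF were co-incubated 5 hours at 37 °C before 2.5-hour CCF4 loading at room temperature and dual-emission reading.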
# [2] = NFAT Signaling Pathway (AID 444; active = well fitted curve in either direction with a large enough effect, not every such curve was filed as active;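 also: carbachol stimulus at about its EC50 of 1 µM final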); details: Jurkat NFAT-bla M1, carbachol, beta-lactamase ratio, 5 h
# Procedure, shortened: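 Jurkat cells with NFAT-driven β-lactamase reporter and co-expressed M1 receptor, stimulated with carbachol (final 1 uM, ~EC50), compound titration, 5 h at 37 °C. CCF4 loaded 1 h at RT; 460/530 nm ratio gave %activity and AC50.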
# [3] = Stat Signaling Pathway (AID 446; active = well fitted curve in either direction with a large enough effect, not every such curve was filed as active;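 also: ME-180 cervical cancer cells given 40 pM IL-6 alongside compound; SIE-controlled beta-lactamase reporter measured as 460/530 nm FRET emission ratio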); details: ME-180 (cervical carcinoma) SIE beta-lactamase reporter, IL-6 stimulated, 5 h
# Procedure, shortened: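 IL-6/STAT signaling read in ME-180 cells via an SIE beta-lactamase reporter. Stimulus was 40 pM IL-6 (its AC50) for 5 hrs, so both activation and inhibition register.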
# [4] = molecular target: Glucocorticoid receptor (Homo sapiens) (UniProt P04150); experiment: GR-GFP Redistribution (AID 450;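 active = compounds whose dose series gives a full or clear partial fitted curve of increased nuclear translocation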; also: potency is read from the fitted curve at half-maximal effect); details: U2OS GR-GFP nuclear translocation, laser cytometry, 2 h
# [5] = molecular target: Glucocorticoid receptor (Homo sapiens) (UniProt P04150); experiment: GR-EFC Redistribution (AID 451; calls by dose curve; also: potency is read from the fitted curve at half-maximal effect); details: CHO-K1 GR-EFC translocation, beta-gal luminescence, 2 h
# Procedure, shortened: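 CHO-K1 cells expressing nuclear EA and GR-ED fragments of b-gal; compounds titrated up to 46 uM final, 2 h at 37 C. GR nuclear translocation read as complemented b-gal luminescence after 1 h RT detection.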
# [6] = molecular target: Mitogen-activated protein kinase 10 (Mus musculus) (UniProt Q61831); experiment: JNK3 AlphaScreen Assay (AID 530; active = well fitted curve in either direction with a large enough effect, not every such curve was filed as active;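 also: kinase came from lysate of stimulated human HepG2 cells; signal reports phosphorylation of biotinylated GST-cJun 1-79 at Ser73 with 10 µM ATP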)
# Procedure, shortened: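 Pre-activated (IL-1β/TNFα) JNK3 in HepG2 lysates phosphorylates biotin-GST-cJun(1-79), 10 uM ATP; anti-phospho-cJun(Ser73) AlphaScreen read at room temperature, pH 7.6 Tris buffer. Compounds pre-incubated 15 min as titrations.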
# [7] = molecular target: 3',5'-cyclic-AMP phosphodiesterase 4B (Homo sapiens) (UniProt Q07343); experiment: qHTS Assay for Inhibitors of PDE-IV (AID 607; active = well fitted activation curve with a large enough effect in the main read-out, with a control signal flat, not every such curve was filed as active)
# Procedure, shortened: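 Live HEK293 cells with a modified cyclic nucleotide-gated (CNG) channel report intracellular cAMP via membrane-potential dye fluorescence (ex 535/em 590 nm). Endogenous PDE-IV was targeted. Compounds were tested at up to 22.9 uM final; RO 20-1724 100 uM served as control.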
# [8] = molecular target: Guanine nucleotide-binding protein G(i) subunit alpha-1 (Homo sapiens) (UniProt P63096); experiment: qHTS Assay for Inhibitors of RGS12 GoLoco Motif Activity (Green Fluorophore) (AID 879);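 also: negative values mean loss of peptide binding seen as reduced polarization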
# Procedure, shortened: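 Fluorescence polarization assay: 50 nM Gαi1 with 10 nM FITC-labeled RGS12 GoLoco peptide in 10 mM Tris pH 7.5, 150 mM NaCl, 0.1 mM GDP, 0.05% NP40, 10 min at room temperature with compound.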
# [9] = Confirmation and Secondary Assay for Modulators of Hemoglobin Beta Chain Splicing at IVS2 654 locus (AID 910);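 also: HeLa cells stably carrying EGFP split by mutant beta-globin IVS2-654 intron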
# Procedure, shortened: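 HeLa cells stably expressing EGFP interrupted by β-globin IVS2-654 intron, seeded overnight in Opti-MEM/2% FCS, then treated 2 days at 37 °C. Restored splicing read as total peak GFP intensity per well by laser scanning cytometry (488 nm excitation, 500–520 nm emission); 500 nM antisense PNA as control.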
# [10] = Confirmation and Secondary Assay for Modulators of Hemoglobin Beta Chain Splicing at IVS2 705 locus (AID 930);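 also: HeLa cells stably expressing the EGFP-705 splicing reporter; GFP fluorescence per well restored by corrected splicing of the IVS2-705 intron in EGFP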
# Procedure, shortened: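 Assay measures total GFP intensity per well in HeLa EGFP-705 cells after 2 days with compound; mis-splicing normally truncates EGFP, so fluorescence indicates corrected splicing.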
# [11] = molecular target: Pyruvate kinase (Leishmania mexicana) (UniProt Q27686); experiment: qHTS Validation Assay for Inhibitors of Leishmania Mexicana Pyruvate Kinase (AID 945)
# Procedure, shortened: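 Pyruvate kinase activity of E451W LmPYK (0.2 nM) was followed as ATP output after 1 h at room temperature with 0.5 mM PEP and 0.1 mM ADP, detected by PKLight luminescence.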
# [12] = molecular target: Pyruvate kinase PKM (Homo sapiens) (UniProt P14618); experiment: qHTS Assay for Activators of Human Muscle Pyruvate Kinase (AID 954; active = well fitted curve in the direction sought with a large enough effect, not every such curve was filed as active)
# Procedure, shortened: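 Enzyme was run at intermediate activity so both inhibitors and activators could be detected. ATP formed from ADP and PEP by 0.1 nM human PKM2 during a 1 h room-temperature incubation was quantified by coupled luciferase luminescence.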
# [13] = molecular target: Alpha-galactosidase A (Homo sapiens) (UniProt P06280); experiment: Counterscreen for Glucocerebrosidase Inhibitors: qHTS Assay for Human alpha-Galactosidase at pH 4.5 (AID 992)
# Procedure, shortened: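 Read-out is 4-methylumbelliferone fluorescence (365 nm excitation, 440 nm emission) after a pH 10 NaOH/glycine stop. Reactions held 2 nM enzyme and 80 uM substrate at pH 4.5 for 20 min at room temperature.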
# [14] = molecular target: alpha-glucosidase (Oryza sativa, rice) (UniProt Q653V4); experiment: Counterscreen for Glucocerebrosidase Inhibitors: qHTS Assay for Rice alpha-Glucosidase at pH 5.0 (AID 997)
# Procedure, shortened: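 Rice alpha-glucosidase (4 nM final) with 400 uM 4-methylumbelliferyl-alpha-D-glucopyranoside in citrate buffer pH 5.0, 20 min at room temperature, stopped at pH 10; fluorescence 365/440 nm, compounds 0.7 nM–77 uM, AC50 from Hill fits.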
# [15] = molecular target: Ubiquitin carboxyl-terminal hydrolase 1 (Homo sapiens) (UniProt O94782); experiment: Inhibitors of USP1/UAF1: Pilot qHTS (AID 504865);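 also: rhodamine fluorescence freed from ubiquitin-rhodamine substrate followed over time; top concentration of the series differs between compounds; nearly all actives have a fitted effect of over 35% in size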
# Procedure, shortened: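 USP1/UAF1 complex at 1 nM preincubated 15 min at room temperature with compound, then Ub-Rho substrate added at 150 nM final. Fluorescence (480/540 nm) read kinetically in 50 mM HEPES pH 7.8, 0.5 mM EDTA, 1 mM TCEP, 0.1 mg/ml BSA, 0.01% Tween-20.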
# [16] = molecular target: DNA dC->dU-editing enzyme APOBEC-3G (Homo sapiens) (UniProt Q9HC16); experiment: qHTS for inhibitors of Vif-A3G interactions: Validation (AID 588379)
# Procedure, shortened: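 HeLa cells stably expressing Vif and A3G-eYFP, 700 cells/well, incubated overnight at 37 deg C, then exposed to compound overnight at 37 deg C. Inhibition of Vif-mediated degradation read as increased yellow fluorescence (Ex 488/Em 500-530) by laser-scanning cytometry.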
# [17] = system: Zika virus NS2B-NS3 protease; experiment: Primary screen GU AMC qHTS for Zika virus inhibitors (AID 1347154); also: nearly all actives have a fitted effect of over 70% in size
# Procedure, shortened: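 Unlinked Zika NS2B hydrophilic domain–NS3 protease complex at 25 nM in 10 mM Tris-HCl pH 8.0, 0.01% Tween 20, with an AMC peptide substrate. Fluorescence change (340/450 nm) over 15 min at room temperature, normalized to controls, fitted to 4-parameter Hill.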
# [18] = molecular target: Rap guanine nucleotide exchange factor 3 (Homo sapiens) (UniProt O95398); experiment: Confirmatory qHTS for antagonist of cAMP-regulated guanine nucleotide exchange factor 3 (EPAC1) (AID 1645880); also: nearly all actives have a fitted effect of over 55% in size
# Procedure, shortened: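 Nucleotide exchange uses 100 nM EPAC1, 250 nM RAP1B-BODIPY-GDP and 50 uM GDP, with compounds in a concentration-titration series. After 5 min at room temperature, fluorescence (480 nm ex/540 nm em) is read every 5 min for 30 min. Data are normalized to control ATA and DMSO.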
# [19] = molecular target: Rap guanine nucleotide exchange factor 3 (Homo sapiens) (UniProt O95398); experiment: Confirmatory qHTS for agonist of cAMP-regulated guanine nucleotide exchange factor 3 (EPAC1) (AID 1645881);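 also: EPAC1 catalysed release of BODIPY-GDP from Rap1B seen as fluorescence loss; nearly all actives have a fitted effect of over 75% in size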
# [20] = molecular target: Rap guanine nucleotide exchange factor 4 (Homo sapiens) (UniProt Q8WZA2); experiment: Confirmatory qHTS for agonist of cAMP-regulated guanine nucleotide exchange factor 4 (EPAC2) (AID 1645884);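 also: nucleotide exchange releases bodipy-GDP from Rap1 and this lowers its fluorescence; nearly all actives have a fitted effect of over 65% in size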
# [21] = molecular target: Rap guanine nucleotide exchange factor 4 (Homo sapiens) (UniProt Q8WZA2); experiment: Confirmatory qHTS for antagonist of cAMP-regulated guanine nucleotide exchange factor 4 (EPAC2) (AID 1645885); also: nearly all actives have a fitted effect of over 25% in size
# [22] = molecular target: Cytochrome P450 1A2 (Homo sapiens) (UniProt P05177); experiment: p450-cyp1a2 (AID 410; calls by dose curve; also: potency is read from the fitted curve at half-maximal effect)
# Procedure, shortened: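 20nM CYP1A2 with 100uM Luciferin-ME (at Km) in 100mM KPO4; compound preincubated 10 min, NADPH regeneration added, 60 min at room temperature. Luciferin quantified by luminescence after detection reagent; normalized to 57 uM furafylline.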
# [23] = qHTS Assay for Lipid Storage Modulators (AID 1519; calls by dose curve); details: Drosophila S3 cells, BODIPY lipid droplet/cell ratio, laser cytometry, cells loaded with oleic acid; for activity change, negative = inhibition: at 57.5 µM (top of the series)
# Procedure, shortened: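 Cells seeded at 5,000 per well were treated with compounds over a concentration series and loaded with oleic acid (400 uM, as added). Lipid droplet fluorescence (488 nm excitation, 500-530 nm channel) was read by laser-scanning cytometry and normalized to 20 uM Triacsin C.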
# [24] = measured here: cell count channel max response
# [25] = measured here: lipid channel max response
# Sequence of 3',5'-cyclic-AMP phosphodiesterase 4B (Homo sapiens) (Q07343 whole entry, looked up): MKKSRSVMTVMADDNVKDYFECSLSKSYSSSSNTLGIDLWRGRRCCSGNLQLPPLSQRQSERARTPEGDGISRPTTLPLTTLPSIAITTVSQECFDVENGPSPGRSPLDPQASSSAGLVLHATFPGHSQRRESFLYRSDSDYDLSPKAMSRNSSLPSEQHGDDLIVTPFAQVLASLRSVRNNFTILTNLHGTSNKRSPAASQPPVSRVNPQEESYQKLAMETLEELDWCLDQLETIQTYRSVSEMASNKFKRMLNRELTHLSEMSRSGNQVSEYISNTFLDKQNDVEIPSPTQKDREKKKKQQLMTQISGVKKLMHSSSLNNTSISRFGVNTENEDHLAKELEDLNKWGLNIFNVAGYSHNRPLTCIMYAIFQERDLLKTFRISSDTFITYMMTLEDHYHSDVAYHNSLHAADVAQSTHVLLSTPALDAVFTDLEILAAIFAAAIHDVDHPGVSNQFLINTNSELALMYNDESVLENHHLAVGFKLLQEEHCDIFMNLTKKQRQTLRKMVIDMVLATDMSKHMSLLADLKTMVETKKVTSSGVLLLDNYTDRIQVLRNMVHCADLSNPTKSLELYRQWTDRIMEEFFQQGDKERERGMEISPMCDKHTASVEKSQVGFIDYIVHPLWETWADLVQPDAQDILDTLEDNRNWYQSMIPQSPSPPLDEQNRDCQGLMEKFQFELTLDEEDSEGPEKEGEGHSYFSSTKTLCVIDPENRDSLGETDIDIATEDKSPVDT
# Sequence of DNA dC->dU-editing enzyme APOBEC-3G (Homo sapiens) (Q9HC16 whole entry, looked up): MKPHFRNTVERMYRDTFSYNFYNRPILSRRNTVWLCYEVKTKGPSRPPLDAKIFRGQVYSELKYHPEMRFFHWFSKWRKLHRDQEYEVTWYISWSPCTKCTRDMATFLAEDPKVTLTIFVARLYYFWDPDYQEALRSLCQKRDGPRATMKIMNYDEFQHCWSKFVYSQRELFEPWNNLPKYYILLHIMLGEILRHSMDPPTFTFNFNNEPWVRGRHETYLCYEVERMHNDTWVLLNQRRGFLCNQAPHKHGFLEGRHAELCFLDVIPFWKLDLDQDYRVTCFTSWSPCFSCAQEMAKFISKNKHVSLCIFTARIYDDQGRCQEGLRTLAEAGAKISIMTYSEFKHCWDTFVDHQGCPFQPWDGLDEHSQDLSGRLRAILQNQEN
# Sequence of Glucocorticoid receptor (Homo sapiens) (P04150 whole entry, looked up, the tested form may be a part): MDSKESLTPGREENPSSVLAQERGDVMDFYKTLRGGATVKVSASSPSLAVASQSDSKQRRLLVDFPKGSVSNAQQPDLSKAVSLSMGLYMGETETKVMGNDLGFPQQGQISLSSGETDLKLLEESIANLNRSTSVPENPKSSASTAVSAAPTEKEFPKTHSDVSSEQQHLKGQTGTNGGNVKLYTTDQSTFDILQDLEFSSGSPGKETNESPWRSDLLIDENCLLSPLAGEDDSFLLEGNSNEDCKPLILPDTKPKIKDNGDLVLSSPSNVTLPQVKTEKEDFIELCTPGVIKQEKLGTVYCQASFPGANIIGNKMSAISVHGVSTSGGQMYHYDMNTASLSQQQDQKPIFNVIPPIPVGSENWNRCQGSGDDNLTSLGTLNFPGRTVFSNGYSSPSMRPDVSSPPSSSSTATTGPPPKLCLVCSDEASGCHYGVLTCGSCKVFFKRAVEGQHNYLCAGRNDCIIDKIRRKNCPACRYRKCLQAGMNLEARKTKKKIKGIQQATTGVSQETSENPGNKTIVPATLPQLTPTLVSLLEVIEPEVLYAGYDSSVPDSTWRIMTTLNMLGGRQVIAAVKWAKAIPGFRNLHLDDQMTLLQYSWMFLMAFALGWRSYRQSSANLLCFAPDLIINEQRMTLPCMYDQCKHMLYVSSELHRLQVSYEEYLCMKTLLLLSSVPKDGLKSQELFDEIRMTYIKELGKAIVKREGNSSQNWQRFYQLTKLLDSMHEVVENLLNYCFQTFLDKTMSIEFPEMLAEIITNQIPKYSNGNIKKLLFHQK
# Sequence of Rap guanine nucleotide exchange factor 4 (Homo sapiens) (Q8WZA2 whole entry, looked up): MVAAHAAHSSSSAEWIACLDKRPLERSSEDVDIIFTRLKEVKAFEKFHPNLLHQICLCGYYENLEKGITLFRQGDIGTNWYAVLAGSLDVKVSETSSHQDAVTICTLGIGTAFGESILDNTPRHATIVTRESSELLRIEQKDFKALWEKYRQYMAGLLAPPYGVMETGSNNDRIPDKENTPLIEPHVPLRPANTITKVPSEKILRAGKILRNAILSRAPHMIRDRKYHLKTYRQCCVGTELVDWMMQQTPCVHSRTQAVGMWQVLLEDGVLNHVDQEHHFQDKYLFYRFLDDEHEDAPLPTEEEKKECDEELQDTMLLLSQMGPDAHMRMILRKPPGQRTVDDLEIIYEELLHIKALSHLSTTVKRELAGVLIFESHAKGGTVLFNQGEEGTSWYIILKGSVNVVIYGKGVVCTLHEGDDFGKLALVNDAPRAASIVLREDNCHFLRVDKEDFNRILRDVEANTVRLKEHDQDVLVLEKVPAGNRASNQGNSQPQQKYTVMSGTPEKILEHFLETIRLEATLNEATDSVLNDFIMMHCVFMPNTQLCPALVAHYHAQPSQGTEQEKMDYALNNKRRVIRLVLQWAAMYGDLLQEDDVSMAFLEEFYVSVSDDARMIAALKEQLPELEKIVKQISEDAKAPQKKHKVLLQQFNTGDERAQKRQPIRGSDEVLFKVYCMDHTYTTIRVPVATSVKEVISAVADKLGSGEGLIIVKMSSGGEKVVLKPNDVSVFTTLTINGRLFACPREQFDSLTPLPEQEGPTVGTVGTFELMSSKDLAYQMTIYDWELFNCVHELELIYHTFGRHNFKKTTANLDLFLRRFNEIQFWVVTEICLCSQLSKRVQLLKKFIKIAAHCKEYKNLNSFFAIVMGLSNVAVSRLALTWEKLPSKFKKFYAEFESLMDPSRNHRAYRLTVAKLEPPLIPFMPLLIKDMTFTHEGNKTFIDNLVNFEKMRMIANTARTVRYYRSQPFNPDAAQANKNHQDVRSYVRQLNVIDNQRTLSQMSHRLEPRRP
# Sequence of Pyruvate kinase PKM (Homo sapiens) (P14618 whole entry, looked up): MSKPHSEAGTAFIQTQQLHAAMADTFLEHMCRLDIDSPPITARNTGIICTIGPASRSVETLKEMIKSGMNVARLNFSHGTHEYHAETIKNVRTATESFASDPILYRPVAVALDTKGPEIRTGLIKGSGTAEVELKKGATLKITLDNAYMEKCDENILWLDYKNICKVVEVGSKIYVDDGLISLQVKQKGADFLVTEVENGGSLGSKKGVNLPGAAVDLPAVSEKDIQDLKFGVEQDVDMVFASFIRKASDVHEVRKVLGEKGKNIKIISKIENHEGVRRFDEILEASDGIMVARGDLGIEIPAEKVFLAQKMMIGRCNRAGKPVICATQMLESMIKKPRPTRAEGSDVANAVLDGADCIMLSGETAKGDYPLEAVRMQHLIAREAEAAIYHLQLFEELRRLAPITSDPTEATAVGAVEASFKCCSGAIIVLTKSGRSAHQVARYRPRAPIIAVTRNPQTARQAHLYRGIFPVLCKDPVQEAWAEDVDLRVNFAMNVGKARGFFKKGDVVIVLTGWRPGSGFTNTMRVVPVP
# Sequence of Guanine nucleotide-binding protein G(i) subunit alpha-1 (Homo sapiens) (P63096 whole entry, looked up): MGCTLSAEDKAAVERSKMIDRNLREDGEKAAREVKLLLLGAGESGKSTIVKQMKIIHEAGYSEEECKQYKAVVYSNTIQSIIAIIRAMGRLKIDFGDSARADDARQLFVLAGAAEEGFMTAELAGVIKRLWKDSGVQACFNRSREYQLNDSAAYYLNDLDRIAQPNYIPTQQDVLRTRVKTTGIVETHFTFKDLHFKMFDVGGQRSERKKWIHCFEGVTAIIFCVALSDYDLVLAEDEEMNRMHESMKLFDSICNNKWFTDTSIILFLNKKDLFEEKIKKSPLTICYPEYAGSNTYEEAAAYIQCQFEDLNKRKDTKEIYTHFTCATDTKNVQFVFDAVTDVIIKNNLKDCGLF
# Sequence of Rap guanine nucleotide exchange factor 3 (Homo sapiens) (O95398 whole entry, looked up): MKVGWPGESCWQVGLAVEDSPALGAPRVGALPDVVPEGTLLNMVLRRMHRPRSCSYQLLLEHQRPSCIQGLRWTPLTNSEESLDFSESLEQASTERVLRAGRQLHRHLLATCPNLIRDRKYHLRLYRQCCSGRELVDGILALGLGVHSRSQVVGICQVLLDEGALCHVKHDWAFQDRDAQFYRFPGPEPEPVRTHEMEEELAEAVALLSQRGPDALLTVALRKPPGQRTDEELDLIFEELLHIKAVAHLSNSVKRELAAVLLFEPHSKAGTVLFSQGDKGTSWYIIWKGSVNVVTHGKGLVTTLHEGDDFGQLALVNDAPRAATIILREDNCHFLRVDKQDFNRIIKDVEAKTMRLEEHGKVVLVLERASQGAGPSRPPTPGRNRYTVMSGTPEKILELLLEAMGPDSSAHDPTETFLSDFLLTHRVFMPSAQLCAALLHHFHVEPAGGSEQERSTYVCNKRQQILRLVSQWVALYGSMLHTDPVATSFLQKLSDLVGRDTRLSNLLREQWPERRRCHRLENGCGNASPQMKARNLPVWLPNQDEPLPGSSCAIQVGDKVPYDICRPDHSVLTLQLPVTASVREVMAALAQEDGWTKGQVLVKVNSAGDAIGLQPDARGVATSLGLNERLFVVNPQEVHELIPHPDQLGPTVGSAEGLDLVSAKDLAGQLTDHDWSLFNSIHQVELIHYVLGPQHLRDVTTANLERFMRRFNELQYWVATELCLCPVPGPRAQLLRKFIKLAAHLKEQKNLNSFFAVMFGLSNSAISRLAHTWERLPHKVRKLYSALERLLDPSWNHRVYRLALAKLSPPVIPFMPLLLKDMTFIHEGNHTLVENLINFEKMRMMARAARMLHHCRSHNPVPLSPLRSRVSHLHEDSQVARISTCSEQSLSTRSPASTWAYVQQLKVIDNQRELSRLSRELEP
smiles,measurement,setting,value
CC(C)(C)NC[C@H](O)c1ccc(O)c(CO)c1,"activity change, negative = inhibition",[1]; at 17.2 µM (top of the series),-9.06% (inactive)
same,"activity change, negative = inhibition",[1]; at 38 µM (top of the series),-4.2% (inactive) and -6.86% (inactive)
same,"activity change, negative = inhibition",[2]; at 17.2 µM (top of the series),-10.8% (inactive)
same,"activity change, negative = inhibition",[2]; at 38 µM (top of the series),0.545% (inactive) and 8.74% (inactive)
same,"activity, negative = inhibition",[3]; at 17.2 µM (top of the series),16.1% (inactive)
same,"activity, negative = inhibition",[3]; at 38 µM (top of the series),-5.91% (inactive) and -0.604% (inactive)
same,Potency,[4],> 46 µM (inactive) and > 20.6 µM (inactive)
same,Potency,[5],> 46 µM (inactive) and > 20.6 µM (inactive)
same,Potency,[6],inactive
same,Potency,[7],inactive
same,outcome,[8],inactive
same,outcome,[9],inactive
same,outcome,[10],inactive
same,Potency,[11],inactive
same,outcome,[12],inactive
same,outcome,[13],inactive
same,outcome,[14],inactive
same,Potency,[15],inactive
same,Potency,[16],inactive
same,Potency,[17],inactive
NC(C(=O)O)c1cc(O)c(Cl)c(O)c1 (configuration not stated),Potency,[17],inactive
same,Potency,[18],inactive
same,outcome,[19],inactive
same,outcome,[20],inactive
same,Potency,[21],inactive
CCCCCCCCCCCCCCCC(=O)C(F)(F)F,Potency,[22],31.6 µM (active)
same,Potency,[5],> 46 µM (inactive)
same,Potency,[6],inactive
same,"activity change, negative = inhibition",[23],2.39% (inactive)
same,max response,[23]; [24],-9.26%
same,max response,[23]; [25],-5.47%
same,Potency,[16],inactive
same,Potency,[17],inactive
N#C/C(=C\c1ccc(O)c(O)c1)C(N)=O,Potency,[22],39.8 µM (active)
same,Potency,[4],> 46 µM (inactive)
same,Potency,[5],> 46 µM (inactive)
same,Potency,[7],inactive
same,"activity change, negative = inhibition",[23],-11.6% (inactive)
same,max response,[23]; [24],26.3%
same,max response,[23]; [25],9.4%
same,Potency,[16],inactive
same,Potency,[17],inactive

# Source: PubChem BioAssay (NCATS)
